Source: PubChem BioAssay (National Center for Advancing Translational Sciences (NCATS))
The list is not random: actives were taken first. Their share in the collection is about 1%.
GPT2 inh = inhibitors of human GPT2 alanine aminotransferase | Q8TD30 | Potency, µM (doses to about 57.7 µM), without a hit: at the highest dose activity change, negative = inhibition, most hits filed as inhibitors | 100,000 tested, 0.25% active | Recombinant GPT2, coupled pyruvate oxidase/HRP Amplex Red fluorescence; also: potency is read from the fitted curve at half-maximal effect; nearly all actives have a fitted effect of over 60% in size
Target sequence (Q8TD30 whole entry, looked up): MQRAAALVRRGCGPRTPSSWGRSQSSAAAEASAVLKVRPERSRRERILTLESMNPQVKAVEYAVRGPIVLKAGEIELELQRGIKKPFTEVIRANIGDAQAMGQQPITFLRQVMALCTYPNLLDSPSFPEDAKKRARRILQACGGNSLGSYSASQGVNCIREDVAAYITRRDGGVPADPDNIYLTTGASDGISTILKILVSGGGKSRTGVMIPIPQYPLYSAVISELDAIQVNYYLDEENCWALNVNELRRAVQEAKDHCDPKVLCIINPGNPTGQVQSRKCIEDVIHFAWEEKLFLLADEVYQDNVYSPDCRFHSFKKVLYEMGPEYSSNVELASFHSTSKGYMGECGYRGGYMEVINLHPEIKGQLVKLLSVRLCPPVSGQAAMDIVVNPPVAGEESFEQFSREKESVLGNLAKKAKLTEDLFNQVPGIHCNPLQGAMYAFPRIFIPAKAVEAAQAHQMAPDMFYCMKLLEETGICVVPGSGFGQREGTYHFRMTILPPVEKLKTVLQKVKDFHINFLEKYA
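Fluorescence of coupled pyruvate oxidase/HRP/Amplex Red system (50uM Amplex, 30 min, dark) reports pyruvate formed by GPT2. Enzyme reaction: 10ng/uL GPT2, 2mM L-alanine, 250uM a-KG, 30 min room temperature, pH 7.5; 50uM AOA control.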
IP6K1 inh = IP6K1 kinase inhibition. Q92551. IP6K1 kinase, ADP-Glo luminescence, 2 h; stronger effect = lower value. activity change, % (series mostly up to about 58 µM). 140,000 tested, 0.81% active; in the data active = activity change below about -25%
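ADP-Glo luminescence measures ADP made by human IP6K1 during a 2 h RT reaction with ATP/IP6 (mix at 1.3 mM/130 uM); top library doses 57.5 and 19.1 uM final.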
SNCA viab count = reduces viability of HEK-293 SNCA reporter cells; Potency, µM (series often up to 57.1 µM), without a hit: at the top dose activity change, negative = cytotoxicity, usual class: cytotoxic; AID 1671193; 150,000 tested, 0.12% active; HEK-293-SNCA-luc viability, GF-AFC fluorescence, 24 h;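 also: potency is read from the fitted curve at half-maximal effect; 0% = DMSO-treated cells and -100% = medium-only wells without cells; nearly all actives have a fitted effect of over 30% in size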
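Cytotoxicity counterscreen: after 24 h compound treatment of genome-edited SNCA-luciferase HEK-293 cells, live-cell protease substrate GF-AFC read by fluorescence after 30 min; activity scaled between DMSO (0%) and medium-only (-100%), curves Hill-fitted.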
SNCA expr inh = inhibitors of alpha-synuclein (SNCA) gene expression. Potency, µM (top dose mostly 57.2 µM), inactives show at the highest dose activity change, negative = inhibition, actives largely listed as inhibitors. AID 1671194. 140,000 tested, 0.17% active. HEK-293 SNCA-luciferase knock-in, luminescence, 24 h;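 also: potency is read from the fitted curve at half-maximal effect; plate controls were DMSO cells for no effect and cell-free wells for full effect; nearly all actives have a fitted effect of over 45% in size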
IP6K1 conf = confirmation of human IP6K1 inhibitors. shares compounds with IP6K1 inh. AID 1645852. Potency, µM (series often up to 49 µM), without a hit: top-dose activity change, negative = inhibition, actives largely listed as inhibitors. 1,200 tested, 13% active. recombinant IP6K1 kinase, ADP-Glo luminescence, 2 h; also: potency is read from the fitted curve at half-maximal effect; nearly all actives have a fitted effect of over 65% in size
Active calls of the source: *; [ ] = another dose, or the depositor's remark. Unless noted, calls follow the shape of the dose curve; as a rule, active = well fitted curve in the direction sought with a large enough effect; inconclusive = small, poorly fitted or top-dose-only effect, or another doubt; inactive = no such curve, though single readings can be large; an effect the other way counts as inactive or inconclusive. Unless noted, % is scaled to controls: 0 for no effect and ±100 for the full control effect.

How did CN(Cc1ccccc1)C(=O)C[C@@H]1c2nc(NC(=O)c3ccc(F)cc3)sc2C[C@@H]2[C@](C)(CO)[C@H](O)CC[C@]21C do in these assays?
GPT2 inh: inactive; IP6K1 inh: 6; SNCA viab count: -29%; SNCA expr inh: -28%

Results for CC1=C[C@@H](CN2CCN(c3cnccn3)CC2)[C@H](C(C)C)C[C@H]1Cc1nnc(-c2cccnc2)o1 ?
GPT2 inh: inconclusive; IP6K1 inh: 13; SNCA viab count: -27%; SNCA expr inh: inconclusive

What do the screens show for `CCN(CC)S(=O)(=O)c1ccc2c(c1)N(CC(=O)N1CCN(c3cccc(C(F)(F)F)c3)CC1)C(=O)CO2`?
IP6K1 inh: -25*; SNCA viab count: -19%; SNCA expr inh: -12%; IP6K1 conf: -2%

How did c1ccc(N2CCN(C3CCCN(Cc4cn[nH]c4C4CCCCC4)C3)CC2)cc1 (centres undefined) do in these assays?
GPT2 inh: inconclusive; IP6K1 inh: 6; SNCA viab count: 0%; SNCA expr inh: -15%

How did NC(=O)c1cccc(CC2CCN(C(=O)c3ccnc(-n4cnnc4)c3)C2)c1 (centres undefined) do in these assays?
GPT2 inh: inactive; IP6K1 inh: -27*; SNCA viab count: -2%; SNCA expr inh: -10%; IP6K1 conf: -5%

How did C=CC(=O)Nc1cccc(Sc2nc(Nc3ccc(N4CCN(C)CC4)cc3)ncc2Cl)c1 do in these assays?
GPT2 inh: -17%; IP6K1 inh: -5; SNCA viab count: inconclusive; SNCA expr inh: -3%

Results for NC(=O)c1cc(S(=O)(=O)NCc2cccc(Br)c2)cs1 ?
IP6K1 inh: -30*; SNCA viab count: -2%; SNCA expr inh: -22%; IP6K1 conf: -15%

How did O=C1c2cnc(-c3cccc(CO)c3)nc2OCCN1Cc1ccccc1 do in these assays?
GPT2 inh: -5%[88.5 µM]; IP6K1 inh: -14; SNCA viab count: 4%[87.6 µM]; SNCA expr inh: 34%[87.6 µM]

Results for CNC(=O)c1cccc(-c2cnc3[nH]cc(CC(=O)Nc4ccccc4Cl)c3c2)c1 ?
GPT2 inh: -15%[88.5 µM]; IP6K1 inh: -26*; SNCA viab count: inconclusive; SNCA expr inh: 56%[87.6 µM]; IP6K1 conf: inconclusive

How did COc1ccc(-c2csc(=Nc3ccccc3)n2CCO)cc1F do in these assays?
IP6K1 inh: -31*; SNCA viab count: -3%; SNCA expr inh: 71%; IP6K1 conf: inconclusive

How did CCOC(=O)c1ccccc1NC(=O)c1c(-c2ccccc2)noc1C do in these assays?
IP6K1 inh: -31*; SNCA viab count: 5%; SNCA expr inh: inconclusive; IP6K1 conf: -14%

How did CCn1ncc(N2CCCC(CC(=O)N3CCN(c4cccc(Cl)c4)CC3)C2)cc1=O (centres undefined) do in these assays?
GPT2 inh: inactive; IP6K1 inh: -2; SNCA viab count: 2%; SNCA expr inh: inconclusive

How did Cc1nc(C(=O)N2CC(=O)N(C3CCCCC3)CC(OCc3ccccc3)C2)cs1 (centres undefined) do in these assays?
GPT2 inh: -6%; IP6K1 inh: 0; SNCA viab count: 3%; SNCA expr inh: 22%

Results for CCCCCNS(=O)(=O)c1ccc(N2CCCCS2(=O)=O)cc1 ?
IP6K1 inh: 7; SNCA viab count: 14%; SNCA expr inh: -3%

Results for CN1CC2(CCN(C(=O)c3ccccc3-c3nn[nH]n3)CC2)CC1C(=O)O (centres undefined) ?
GPT2 inh: 0%[11.5 µM]; IP6K1 inh: -38*; SNCA viab count: 2%; SNCA expr inh: 9%; IP6K1 conf: -14%

How did CCCN(C(=O)c1cc2c(=O)n(CC)c3ccccc3c2s1)c1ccccc1F do in these assays?
IP6K1 inh: 18; SNCA viab count: 4%; SNCA expr inh: 19%

What do the screens show for `CCCCOc1ccc(S(=O)(=O)n2nc(C)c(S(=O)(=O)N3CCCCCC3)c2C)cc1`?
IP6K1 inh: -6; SNCA viab count: 15%; SNCA expr inh: -3%

Results for CC(=O)NC(C)c1nc2ccccc2n1Cc1ccccc1Cl (centres undefined) ?
IP6K1 inh: -26*; SNCA viab count: 2%; SNCA expr inh: 0%; IP6K1 conf: 13%

Results for CC(C)Cn1c(/C=C/c2ccc(F)cc2)nc2ccccc21 ?
IP6K1 inh: 4; SNCA viab count: -20%; SNCA expr inh: -20%
